Screening results from PubChem.
AMA1 RON2 block = disrupts binding of P. falciparum AMA1 to RON2 | hit rate 0.2% among 360,000 | AlphaScreen AMA1-biotinylated RON2 peptide binding | Potency, µM (top dose mostly 58.2 µM), inactives show at the highest dose activity change, negative = inhibition, hits mostly inhibitors;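 note: 0% = vehicle wells and -100% = peptide control; nearly all actives have a fitted effect of over 45% in size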
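AMA1 (3D7) with his tag at 25 nM final met compounds first, then biotinylated RON2 peptide at 25 nM; detection used donor plus acceptor beads, 10 µg/mL apiece, read by AlphaScreen after 30 min at room temperature.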
AmpC detergent = inhibitors of E. coli AmpC beta-lactamase with detergent; AmpC hydrolysis of nitrocefin, absorbance 480 nm, 0.01% Triton; Potency, µM (top dose mostly 114 µM), without a hit: at the highest dose activity change, negative = inhibition, hits mostly inhibitors; hit rate 0.041% among 370,000; AID 485294;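 note: 0% = no-compound wells and -100% = no-enzyme wells; nearly all actives have a fitted effect of over 25% in size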
Target sequence (P00811 whole entry, looked up): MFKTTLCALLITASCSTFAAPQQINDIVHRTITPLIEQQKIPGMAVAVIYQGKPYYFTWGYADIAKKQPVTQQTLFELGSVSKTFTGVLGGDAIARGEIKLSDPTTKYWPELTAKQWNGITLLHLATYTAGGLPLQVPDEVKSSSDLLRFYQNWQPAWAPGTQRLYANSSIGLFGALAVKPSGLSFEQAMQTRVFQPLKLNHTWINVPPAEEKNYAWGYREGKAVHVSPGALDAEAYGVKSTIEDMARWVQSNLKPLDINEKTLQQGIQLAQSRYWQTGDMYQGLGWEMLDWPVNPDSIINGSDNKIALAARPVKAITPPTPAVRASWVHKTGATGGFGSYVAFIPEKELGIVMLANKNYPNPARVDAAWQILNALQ
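20 mM phosphate pH 7.0 + 0.01% (detergent screen) or 0.0001% Triton X-100; 5.3 nM AmpC reagent; cpd preinc 15 min RT; nitrocefin (800 uM stock) to start; A480 q20 s × 4 min; Activity was normalised to no-enzyme and no-compound control wells.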
FMDV antiviral = blocks foot and mouth disease virus | FMDV antiviral cell-based qHTS | Potency, µM (series often up to 57.9 µM), inactives show at the top dose activity change, negative = inhibition, actives largely listed as inhibitors | hit rate 1.2% among 410,000 | AID 1159524; calls by dose curve; tested in HEK293T cells; note: read-out not given here; nearly all actives have a fitted effect of over 45% in size
Sm TGR inh = blocks Schistosoma mansoni thioredoxin glutathione reductase; Q962Y6; purified TGR, DTNB reduction, TNB absorbance 405 nm; Potency, µM (top dose mostly 114 µM), inactives show at the highest dose activity change, negative = inhibition, hits mostly inhibitors; hit rate 3% among 360,000; AID 485364; note: nearly all actives have a fitted effect of over 60% in size
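First, TGR (20 nM dispensed) and NADPH were mixed with compound. Second, a 15 min room-temperature incubation followed. Third, further NADPH and then DTNB were added to start the reaction. Finally, TNB absorbance was monitored kinetically.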
AmpC no deterg = AmpC beta-lactamase inhibition without detergent; AID 485341; hit rate 0.52% among 330,000; AmpC nitrocefin hydrolysis, absorbance 480 nm, 0.0001% Triton; P00811; Potency, µM (doses to about 57.1 µM), for inactives: at the highest dose activity change, negative = inhibition, actives largely listed as inhibitors;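 note: plate controls were no compound for no effect and no enzyme for full effect; nearly all actives have a fitted effect of over 20% in size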
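20 mM phosphate pH 7.0 + 0.01% (detergent screen) or 0.0001% Triton X-100; 5.3 nM AmpC reagent; cpd preinc 15 min RT; nitrocefin (800 uM stock) to start; A480 q20 s × 4 min; Activity was normalised to no-enzyme and no-compound control wells.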
* = called active by the depositor; ? = inconclusive; · = no result given; [ ] = another dose, or the depositor's remark. Hits are enriched below; roughly 4.1% of the tested compounds scored in any of these assays. Unless noted, calls come from the whole dose curve; as a rule, active = well fitted curve in the direction sought with a large enough effect; inconclusive = small, poorly fitted or top-dose-only effect, or another doubt; inactive = no such curve, though single readings can be large; an effect the other way counts as inactive or inconclusive. Unless noted, % is set by controls: 0 for no effect and ±100 for the full control effect; potency is the fitted concentration of half-maximal effect.

SMILES	AMA1 RON2 block	AmpC detergent	FMDV antiviral	Sm TGR inh	AmpC no deterg
CC(C)c1ccc(C2CC(=O)c3cnc(N4CCc5ccccc5C4)nc3C2)cc1 (centres undefined)	2%	1%	9%	-13%	-3%
Cc1occc1-c1nnc(SCC(=O)N(C)c2ccccc2)n1C	11%	?	-19%	-14%	-12%
CCOc1cc2[nH]c(=O)n(Cc3ccc(C(=O)N4CCN(c5cccc(Cl)c5)CC4)cc3)c(=O)c2cc1OCC	·	-4%	-12%	-2%	·
Cc1cc(C(=O)CS(=O)(=O)c2ccccc2)cc(C)c1OC(=O)N(C)C	-11%	?	24%	-8%	1%
COc1ccc(C(=O)COC(=O)/C=C/c2ccccc2)cc1	11%	2%	10%	0%	-9%
Cc1ccc(OCC(=O)Nc2ccc(C(=O)OCc3cc(=O)n4ccsc4n3)cc2)cc1C	·	-11%	35µM*	-3%	·
C(=Cc1cnc2ccccc2n1)c1ccc2c(c1)OCO2	37%	·	1.8µM*	·	·
COc1cccc(Cn2cnc3c(N)c(C)c(C)cc32)c1	-7%	-13%	-14%	-10%	11%
Cc1ccc2ccccc2c1C(O)c1ncc(-c2ccc(Cl)cc2)[nH]1 (centres undefined)	41%	·	-18%	·	·
CC(=O)c1cc(NC(=O)c2cccc(C(F)(F)F)c2)c(=O)oc1C	28%	2%	-21%	35µM*	-28%
CN1C(=O)C(=Cc2ccc(N3CCCCCC3)o2)C(=O)N(C)C1=S	-8%	-14%	-18%	35µM*	-26%
CC(C)CCNC(=O)c1cc(-c2ccc(Br)s2)nc2ccccc12	·	-4%	0%	-5%	·
O=C1NC(c2ccccc2Br)=N/C1=C\c1ccco1	-16%	-1%	87%	40µM*	-55%
Cc1ccc(Cl)cc1N1CCN(C(=O)C2CCN(Cc3nc(-c4ccc(Cl)cc4)oc3C)CC2)CC1	·	-12%	?	-3%	·
CCN1CCOC(=O)C1CC(=O)Nc1cc(Cl)ccc1C (centres undefined)	·	-2%	-10%	7.9µM*	·
CC(C)CNS(=O)(=O)c1ccc(CCC(=O)N2CCOCC2)cc1	-10%	4%	19%	0%	0.22µM*
O=C(NCCc1nnc2n1CCN(CC1CC=CCC1)CC2)c1ccc(F)cc1 (centres undefined)	·	·	-12%	·	·
CC1(C)CC(NC(=O)c2coc(=O)c(Br)c2)CC(C)(C)N1	-5%	-16%	32µM*	-26%	31%
CCOCCOC(=O)c1[nH]c2c(c1C)C(=O)CC(c1cc(OC)c(OC)c(OC)c1)C2 (centres undefined)	12%	-16%	28µM*	2%	76%
Cc1c(Cc2ccccc2)c(=O)oc2c(C)c(OCC(=O)NCC3CCC(C(=O)O)CC3)ccc12 (centres undefined)	10%	?	-13%	8%	-29%
Cn1cccc1Cc1nnc(SCC(=O)NCc2ccco2)n1-c1ccc(F)cc1	3%	0%	4%	45µM*	44%
CCN1CCN(C2=C(NS(=O)(=O)c3ccc(Br)cc3)C(=O)c3ccccc3C2=O)CC1	-4%	1%	-1%	45µM*	6%
Cc1cccc(NC(=O)C2CCN(c3nc4ccccc4[nH]3)CC2)c1C	·	2%	7%	0%	·
COc1cc(/C=C(\C#N)C(=O)NC2CCCCC2C)ccc1OS(=O)(=O)c1ccc(C)cc1 (centres undefined)	1%	8%	25µM*	3%	-20%
O=c1ccc(=O)n(-c2ccccc2)[nH]1	-14%	3%	-4%	5µM*	-19%
SMILES	AMA1 RON2 block	AmpC detergent	FMDV antiviral	Sm TGR inh	AmpC no deterg
COC(=O)c1scc(C)c1NC(=O)/C=C/C(=O)O	0%	-9%	-3%	1.4µM*	-18%
CCN(c1ccccc1)c1nnc(NC(=O)Nc2ccc(Br)cc2)s1	·	-2%	22%	0%	·
CC(=O)Nc1ccc(SCC(=O)c2cc(C)n(Cc3cccs3)c2C)cc1	14%	8%	22µM*	9%	-3%
O=C(CCS(=O)(=O)c1nc(-c2ccc3c(c2)OCO3)cc(C(F)(F)F)n1)Nc1ccc(F)cc1F	·	-2%	?	-21%	·
c1cc(CNCCc2ccc3c(c2)OCO3)ccn1	?	?	-17%	45µM*	14%
CC(C)c1onc(-c2c(Cl)cccc2Cl)c1COc1ccc(/C=C/c2cccc(C(=O)O)c2)c(Cl)c1	·	·	-18%	·	·
CC(/C=N/NC(=O)c1ccccn1)=C\c1ccco1	14%	11%	37%	35µM*	-9%
Cc1ccccc1-c1nc(CS(=O)CC(=O)NC(C)CCc2ccccc2)c(C)o1 (centres undefined)	-6%	5%	-12%	0.14µM*	161%
Cc1ccc(NC(=S)N(CCCN2CCCC2)Cc2cccn2Cc2ccc(Cl)cc2)cc1C	-1%	6%	?	3%	-6%
COc1ccc(C(=O)/C=C2/C(=O)Nc3ccccc32)cc1	-6%	-5%	3.2µM*	9%	-28%
CN(C)CCCN(C(=O)c1cc2cc([N+](=O)[O-])ccc2s1)c1nc2cc3c(cc2s1)OCCO3	?	-13%	40µM*	4%	61%
COc1ccc(OC)c(CCNc2ncnc3onc(-c4ccc(Cl)cc4)c23)c1	·	15%	-24%	15%	·
COc1ccc(-c2nc(CS(=O)CC(=O)NCCc3ccc(C)cc3)c(C)o2)cc1OC (centres undefined)	3%	-2%	-12%	40µM*	150%
N#CC(C#N)=Cc1ccc(-c2ccccc2F)o1	8%	-10%	-23%	4µM*	-7%
Cc1ccc2c(c1)c(C)cc[n+]2Cc1ccccc1	-7%	-8%	?	2%	-24%
CCCc1c(C(=O)OCC)nnc2c(-c3ccccc3)c(C)nn12	·	-2%	-12%	?	·
CCC(=O)Nc1ccc(C(=O)CN2CCC(C)CC2)cc1	·	1%	·	32µM*	-12%
COC(=O)/C=C1\SC(=NC(=O)c2cccc([N+](=O)[O-])c2)NC1=O	6%	-10%	14µM*	-13%	-33%
COc1cc(/C=N/c2oc(C)c(C)c2C#N)cc(Br)c1O	10%	?	11%	11µM*	-11%
COc1ccccc1CN1CC2(CCN(C(=O)c3ccncc3)CC2)C1	·	·	-18%	·	·
Cc1ccc(C)c(CNC(=O)c2ccc3c(c2)nc2n3CCCCC2)c1	·	2%	20%	-2%	·
CCCc1cc(=O)[nH]c(SCc2nc(-c3ccc(OC)cc3)no2)n1	·	-6%	-6%	0%	·
COc1cccc(-c2csc(NC3OC(=O)c4c3ccc(OC)c4OC)n2)c1 (centres undefined)	-13%	-6%	9%	40µM*	-24%
Cc1ccc(N2CCn3c2nc2c3c(=O)n(C/C=C/c3ccccc3)c(=O)n2C)cc1C	·	-1%	5%	3%	·
Cc1cc(/C=N/NC(=O)C(O)(c2ccccc2)c2ccccc2)c(C)n1-c1cccc(C(=O)O)c1	50%	5%	1%	32µM*	-18%
CC(C)CC1NC(C(=O)O)Cc2c1[nH]c1ccccc21 (centres undefined)	4%	-6%	7%	-32%	-12%
CC(=O)N1CCC(N(Cc2ccco2)C(=O)Nc2ccc(Br)cc2F)CC1	·	-1%	-20%	5%	·
Cc1nn(-c2ccccc2)c(OC(=O)c2ccccc2Br)c1S(=O)(=O)c1ccccc1	·	10%	-8%	-15%	·
